PubChem BioAssay (NCI)
About 83,000 compounds went through this panel and 20% of them were active in at least one assay; those are over-represented in the sample as a whole.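 96-well plates, one dose, 48 hours. Percent growth reported; active if below 10.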 A number with no mark means an inactive call. Activity calls are given as the source filed them.

system: SW-620 colon; assay: NCI-60 one-dose screen, 48 h (100 = growth as untreated, 0 = no growth, -100 = all killed); conditions: 10 µM unless noted

Structure (SMILES)	growth
Clc1cnc(Nc2ccc(OCCN3CCCC3)cc2)nc1NCc1ccco1	6.11% (active)
COc1ccc(Oc2nc(Nc3ccc(N4CCCCC4)nc3)ncc2NC(=O)c2cc(OC)cc(OC)c2)cc1	30.6%
CCCn1nc(-c2ccccc2)c2c(-c3ccccc3)onc2c1=O	43.5%
COc1ccc(/C(C)=C(\c2ccc(Cl)cc2)c2ccc(OCCCN(C)C)cc2)cc1F	38.3%
CCN(CC)N=Nc1nn(C(=O)Nc2ccc(Cc3ccccc3)cc2)c2ccc(Cl)cc12	44.4%
C=C1C(=O)O[C@H]2[C@H]1CC/C(COC(=O)NCc1ccc(Cn3c(=O)sn(CCCCl)c3=O)cc1)=C\CC[C@@]1(C)O[C@@H]21	-51.9% (active)
NC(=S)N/N=C/C(=O)O	65.7%
C=C(C)[C@@H]1CC[C@]2(CNCCO)CC[C@]3(C)[C@H](CC[C@@H]4[C@@]5(C)CCC(N)[C@@](C)(CO)[C@@H]5CC[C@]43C)[C@@H]12 (stereo partly drawn)	-60.2% (active)
Clc1ccc2c(NCCCN3CCN(c4nc(-n5ccnc5)nc5ccccc45)CC3)ccnc2c1	-52.9% (active)
O=C1C(Cl)C(c2ccccc2Cl)N1n1cnnc1 (stereo not drawn)	94.5%
COC(=O)c1ccc(CSc2nnc(-c3ccncc3)o2)cc1	108%
C#CC[C@H](N)C(=O)O	103% [20 µM]
CN1CCN(C(=O)[C@]23CCC(C)(C)C[C@@H]2C2=CC[C@@H]4[C@@]5(C)Cc6c([nH]c7ccccc67)C(C)(C)[C@@H]5CC[C@@]4(C)[C@]2(C)CC3)CC1	96.4%
